GRP78 ERSR act: induces the endoplasmic reticulum stress response in human glioma cells; U87-MG GRP78 promoter luciferase reporter, 16 h; Potency, µM, actives largely listed as activators; 0.02% of 420,000 active; further: series mostly up to about 76 µM; nearly all actives have a fitted effect of over 35% in size
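Stably transfected U87-MG glioma cells carrying a GRP78-based luciferase sensor; 16 h compound incubation. Luminescence end-point read 10 min after Bright-Glo addition at room temperature.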
ALOX12 inh: inhibitors of human 12S-lipoxygenase ALOX12; P18054; purified 12hLO, xylenol orange hydroperoxide absorbance; Potency, µM (top dose mostly 108 µM), most hits filed as inhibitors; 1.1% of 580,000 active
Target sequence (P18054 whole entry, looked up): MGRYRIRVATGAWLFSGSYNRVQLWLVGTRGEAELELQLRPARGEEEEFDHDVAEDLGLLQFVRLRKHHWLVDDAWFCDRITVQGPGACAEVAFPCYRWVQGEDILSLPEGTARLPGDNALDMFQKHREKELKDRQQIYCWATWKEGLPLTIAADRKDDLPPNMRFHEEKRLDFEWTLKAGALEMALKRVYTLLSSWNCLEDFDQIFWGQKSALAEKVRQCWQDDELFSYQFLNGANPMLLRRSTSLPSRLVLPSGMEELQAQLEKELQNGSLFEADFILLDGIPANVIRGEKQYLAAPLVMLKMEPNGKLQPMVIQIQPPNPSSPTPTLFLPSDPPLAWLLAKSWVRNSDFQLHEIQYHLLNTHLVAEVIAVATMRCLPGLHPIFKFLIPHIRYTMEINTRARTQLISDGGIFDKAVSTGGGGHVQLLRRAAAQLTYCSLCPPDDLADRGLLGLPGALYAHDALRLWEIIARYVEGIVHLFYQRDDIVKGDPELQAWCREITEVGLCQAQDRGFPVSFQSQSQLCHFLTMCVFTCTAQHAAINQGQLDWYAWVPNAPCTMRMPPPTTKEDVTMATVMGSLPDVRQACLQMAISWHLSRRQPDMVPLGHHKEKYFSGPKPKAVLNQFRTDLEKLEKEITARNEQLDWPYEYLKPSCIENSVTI
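Purified human 12hLO at 150 nM in 25 mM Hepes, 0.01% Triton X-100, pH 7.0, preincubated 15 min at room temperature with compound. Reaction started with 40 uM arachidonic acid, 30 min at room temperature. Hydroperoxide measured by Fe-xylenol orange, 573/405 nm absorbance ratio.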
VDR inhibitor: blocks the human vitamin D receptor. Potency, µM, hits mostly inhibitors. 0.93% of 400,000 active. VDR-SRC2-3 peptide fluorescence polarization, 2 h. AID 504847. P11473
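Fluorescence polarization assay measuring small-molecule disruption of VDR binding to the coregulator peptide SRC2-3. Compounds were pin-transferred (23 nl) into the reagent mix and incubated 2 h at room temperature before reading.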
Sfp inh: inhibitors of Bacillus subtilis Sfp phosphopantetheinyl transferase | Q9F4F7 | Biochemical Sfp PPTase activity, qHTS | Potency, µM, usual class: inhibitors | 3.5% of 310,000 active | AID 1490;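 further: the enzyme is Sfp with the accession as filed and its product quenches rhodamine fluorescence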
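Compounds were incubated with enzyme (final 15 nM) for 15 min at room temperature before substrate addition started the reaction. Fluorescence at 525 nm excitation, 598 nm emission was recorded immediately and after 30 minutes.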
G9a inh: blocks human histone lysine methyltransferase G9a. AID 504332. 8.8% of 350,000 active. Potency, µM (highest dose often 102 µM), most hits filed as inhibitors. G9a H3K9 monomethylation, AlphaScreen, 2 h; further: nearly all actives have a fitted effect of over 75% in size
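Readings reflect AlphaScreen signal from monomethyl-H3K9 antibody detection. HMT at 20 nM; substrate b-H3K9 500 nM; cofactor SAM 20 uM; 2 h RT reaction; compounds tested as titrations in qHTS with 15 min preincubation.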
Each line names hits and unclear results; the compound was inactive in the other large screens; ! = repeats disagree. The entries come from a sample that favours hits as a whole. The call rests on the fitted dose curve; in most records, active means well fitted curve in the direction sought with a large enough effect; inconclusive means small, poorly fitted or top-dose-only effect, or another doubt; inactive means no such curve, though single readings can be large; an effect the other way counts as inactive or inconclusive.

COc1ccc(N2CCN(CC(O)COCCOc3ccc(Br)cc3)CC2)cc1 (centres undefined)	ALOX12 inh inconclusive, G9a inh 10µM
CC1CN(c2cc(-c3ccccc3)c3ccccc3n2)CC(C)O1 (centres undefined)	none
COc1ccc(OC)c(C2C=C(c3ccc(C)c(C)c3)Nc3nnnn32)c1 (centres undefined)	ALOX12 inh inconclusive, G9a inh inconclusive
CCCNC(=O)c1ccc2c(c1)CC(=O)N2Cc1cccc(F)c1	none (no result: GRP78 ERSR act, VDR inhibitor, Sfp inh, G9a inh)
CCN(CC)S(=O)(=O)c1ccc(OCCNS(C)(=O)=O)cc1	VDR inhibitor 28µM
CCN1CCN(c2oc(/C=C/c3cccc(OC)c3)nc2C#N)CC1	none (no result: GRP78 ERSR act, VDR inhibitor, Sfp inh, G9a inh)
Cc1cccc(OCC(=O)N2CCC(N3CCOCC3)CC2)c1	ALOX12 inh 1.6µM, Sfp inh inconclusive, G9a inh inconclusive
CC(C)c1ccc(CNc2ccc(N3CCOCC3)cc2)cc1	Sfp inh 44.7µM, G9a inh inconclusive
OCCCNC(=S)Nc1ccc(Br)cc1	none (no result: GRP78 ERSR act, VDR inhibitor, Sfp inh, G9a inh)
OCCN1CCN(CC(O)COCCOc2ccc(Br)cc2)CC1 (centres undefined)	VDR inhibitor 18µM
COc1ccc(-c2c[n+](CC(=O)c3ccccc3)c3n2CCCCC3)cc1	none
C=CCC(C)(NCc1ccccc1)c1ccco1 (centres undefined)	G9a inh 13µM
O=C(Nc1ccc(F)cc1)c1ccc(N2C(=O)CCS2(=O)=O)cc1Cl	none (no result: GRP78 ERSR act, VDR inhibitor, Sfp inh, G9a inh)
COC(=O)c1cc(-c2nc3ccccc3[nH]2)c(-c2ccc(OC)cc2)nc1C	none (no result: GRP78 ERSR act, VDR inhibitor, Sfp inh, G9a inh)
COc1cccc(OC)c1OCCCCN1CCCCC1	G9a inh 11µM
C=CCn1c(SC(F)F)nc2scc(-c3ccco3)c2c1=O	VDR inhibitor inconclusive, Sfp inh inconclusive
Cc1cnn(C(=S)NCC2CCCO2)c1 (centres undefined)	ALOX12 inh inconclusive, G9a inh 32µM
Cc1cc(C)cc(-n2ncc3c(=O)n(CC(O)COc4ccc(F)cc4)cnc32)c1 (centres undefined)	none (no result: GRP78 ERSR act, VDR inhibitor, Sfp inh, G9a inh)
O=C(O)CSc1nc2sc3c(c2c(=O)n1-c1ccccc1)CCC3	G9a inh inconclusive
Cn1c(=O)c2c(ncn2CC(=O)Nc2nc(-c3ccc(-c4ccccc4)cc3)cs2)n(C)c1=O	none (no result: GRP78 ERSR act, VDR inhibitor, Sfp inh, G9a inh)
Cc1ccc(/C=C/c2ccc3cccc(O)c3n2)s1	G9a inh 28.2µM
Fc1ccc(OCCCCCn2ccnc2)cc1	ALOX12 inh inconclusive
O=C1OC(CN2CCOCC2)CN1N=Cc1ccc([N+](=O)[O-])o1 (centres undefined)	ALOX12 inh inconclusive (no result: Sfp inh)
CCCc1cc(=O)[nH]c(SCC(=O)c2c(N)n(C3CC3)c(=O)[nH]c2=O)n1	none (no result: Sfp inh)
COc1ccc(-c2nc(SCC(=O)NC3CCCC3)c(-c3ccc(OC)cc3)[nH]2)cc1	G9a inh 50µM
CS(=O)(=O)c1ccc2nc(NC(=O)C3CC(=O)N(c4ccccc4)C3)sc2c1 (centres undefined)	VDR inhibitor inconclusive, G9a inh inconclusive
COc1ccc(-c2ncc3c(n2)OCCN(c2ccccc2)C3=O)cc1F	none (no result: GRP78 ERSR act, VDR inhibitor, Sfp inh, G9a inh)
CCc1ccc(NC(=O)c2ccc3c(Cl)c4c(nc3c2)CCC4)cc1	none (no result: GRP78 ERSR act, VDR inhibitor, Sfp inh, G9a inh)
COC(=O)c1cc(NC(=S)N2CCN(C(=O)C3CCCO3)CC2)cc(C(=O)OC)c1 (centres undefined)	none
COC(=O)CSc1nc2ccc(C)cc2[nH]1	G9a inh 28µM
CC(C)c1c(Cl)c(O)c(-c2ccccc2)c(=O)n1-c1ccc(F)cc1	ALOX12 inh inconclusive, Sfp inh inconclusive, G9a inh 45µM
CCOC(=O)c1ccc(NC(=O)c2ncoc2-c2cccc(C)c2)cc1	none (no result: GRP78 ERSR act, VDR inhibitor, Sfp inh, G9a inh)
CN1CCN(C(=S)c2ccc(-c3cc(Cl)ccc3Cl)o2)CC1	ALOX12 inh inconclusive, Sfp inh inconclusive, G9a inh 32µM
CN(C(=S)NC(=O)CCCOc1ccc(Cl)cc1Cl)c1ccccc1	ALOX12 inh inconclusive, Sfp inh 50µM, G9a inh inconclusive
Oc1cc(-c2nc3ccccc3s2)cc2c1OCCN(Cc1ncccn1)C2	none (no result: GRP78 ERSR act, VDR inhibitor, Sfp inh, G9a inh)
Cc1cc(OC(C)C(=O)NCCCO)c2c(C)c(C)c(=O)oc2c1 (centres undefined)	none (no result: GRP78 ERSR act, VDR inhibitor, Sfp inh, G9a inh)
COc1cccc(OC)c1OCCCCN1CCC(Cc2ccccc2)CC1	ALOX12 inh inconclusive, G9a inh 13µM
COc1ccccc1NC(=S)NCCSc1ccc(Cl)cc1	none
O=C(O)c1ccc([N+](=O)[O-])c2c1C(=O)c1ccccc1C2=O	ALOX12 inh inconclusive (no result: Sfp inh, G9a inh)
Cn1nnnc1SCC(=O)Nc1ccc(Br)cc1Cl	G9a inh 2µM
CC(C)(C)c1ccc(O)c(N=Cc2cc3c(cc2[N+](=O)[O-])OCO3)c1	ALOX12 inh 35µM, VDR inhibitor inconclusive
COc1ccc(S(=O)(=O)N2N=C(c3cccc(NS(C)(=O)=O)c3)CC2c2ccco2)cc1 (centres undefined)	G9a inh 45µM
CCCCN(CCCC)S(=O)(=O)c1ccc(C(=O)Nc2sc3c(c2C(N)=O)CCN(CC)C3)cc1	none (no result: Sfp inh)
CS(=O)(=O)c1ccc2nc(NC(=O)c3ccc(NS(=O)(=O)c4cccc([N+](=O)[O-])c4)cc3)sc2c1	G9a inh inconclusive
O=C(CN1CCCC1)Nc1ccc(OC(F)(F)F)cc1	ALOX12 inh inconclusive (no result: G9a inh)

Screens (PubChem BioAssay)
